Assay outcomes deposited in PubChem by National Center for Advancing Translational Sciences (NCATS).
Lassa entry inh = qHTS for Inhibitors of binding or entry into cells for Lassa Virus; Lassa virus pseudotype entry inhibition, cell reporter; Potency, µM (series often up to 37.9 µM), hits mostly inhibitors; AID 540256, 2011; hit rate 1.2% among 300,000; calls by dose curve; tested in HEK293 cells; further: nearly all actives have a fitted effect of over 50% in size
Marburg entry inh = qHTS for inhibitors of binding or entry into cells for Marburg Virus. hit rate 1.8% among 300,000. Potency, µM (highest dose often 37.8 µM), actives largely listed as inhibitors. Marburg virus pseudotyped entry inhibition, cell reporter; calls by dose curve; tested in HEK293 cells
FMDV antiviral = High Throughput Screening for Foot and Mouth Disease Virus Antivirals | FMDV antiviral cell-based qHTS | hit rate 1.2% among 410,000 | Potency, µM (top dose mostly 57.9 µM), actives largely listed as inhibitors | AID 1159524, 2015; calls by dose curve; tested in HEK293T cells; further: read-out not given here; nearly all actives have a fitted effect of over 45% in size
CHX counter = Cycloheximide Counterscreen for Small Molecule Inhibitors of Shiga Toxin; cell reporter, cycloheximide protein synthesis inhibition counterscreen; max response, %; hit rate 12% among 300,000; AID 2314, 2010; in the data active means max response mostly above about 13%, no sharp cut-off; inactive means mostly below about 14%; further: read at 38.3 µM for the half of the compounds with a filed dose
HCV inh = qHTS Assay for Inhibitors of Hepatitis C Virus (HCV); Huh7.5.1 HCVcc-Cre infection, luciferase reporter, 44 h; Potency, µM (highest dose often 41.8 µM), most hits filed as inhibitors; hit rate 3.4% among 340,000; AID 651820, 2012; active means well fitted inhibition curve with a large enough effect; inconclusive means small, poorly fitted or top-dose-only effect, or another doubt; inactive means no such curve, though single readings can be large or run the other way
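Luciferase read-out (15 sec integration) after a 15 min room-temperature substrate step quantifies HCVcc-Cre infection. Cells, 1,000 per well, had compound added 4 h post-plating, then virus at ~0.5 moi, and were cultured 44 h.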
Shiga inhibitor = A qHTS for Small Molecule Inhibitors of Shiga Toxin. inhibition, % at 38.7 µM. hit rate 9.2% among 290,000. Vero cells, Shiga toxin protein synthesis inhibition reporter. AID 2315, 2010; in the data active means inhibition mostly above about 28%, no sharp cut-off; inactive means mostly below about 43%
Large screens that a line does not name were inactive. Hits are enriched below; roughly 13% of the tested compounds scored in any of these assays.

CNC(=S)N/N=C/c1ccccc1Cl	none
CC(OC(=O)CN1C(=O)NC2(CCCC2)C1=O)C(=O)Nc1cccc(Cl)c1Cl (stereo unspecified)	none (no result: CHX counter, Shiga inhibitor)
COc1ccc(N(C(=O)C2CSC(=O)C2)C(C(=O)NC(C)(C)C)c2ccncc2)cc1 (stereo unspecified)	none (no result: Lassa entry inh, Marburg entry inh)
CCN1CCc2c(sc(NC(=O)c3ccc(C(=O)c4ccccc4)cc3)c2C(N)=O)C1	Lassa entry inh inconclusive, Marburg entry inh inconclusive, HCV inh inconclusive
O=C(N/N=C/c1c(O)ccc2ccccc12)c1cccnc1	Lassa entry inh inconclusive, Marburg entry inh inconclusive, HCV inh 5µM
CN(Cc1ccccc1)C(=O)C1CCCN(Cc2ccc(Cl)cc2)C1 (stereo unspecified)	Lassa entry inh inconclusive, Marburg entry inh inconclusive, FMDV antiviral inconclusive, HCV inh 1.4µM
COc1ccc(OC)c(NC(=O)COc2ccc(Br)cc2)c1	none (no result: Lassa entry inh, Marburg entry inh)
Cc1ccc2nc(-c3ccc(NS(=O)(=O)c4c(C)n(C)c(=O)n(C)c4=O)cc3)sc2c1	CHX counter 67, HCV inh inconclusive, Shiga inhibitor 121 (no result: Lassa entry inh, Marburg entry inh)
COc1ccc(NC(=O)c2ccc(NC(=O)c3cccs3)cc2)cc1	Lassa entry inh inconclusive, Marburg entry inh inconclusive, HCV inh inconclusive
COc1cc2c(-c3ccc4[nH]ccc4c3)c(-c3ccc(C#N)cc3)oc(=O)c2cc1OC	HCV inh 11.2µM (no result: Lassa entry inh, CHX counter, Shiga inhibitor)
CCOC(=O)c1ccc(Nc2ccc([N+](=O)[O-])cn2)cc1	Marburg entry inh inconclusive, CHX counter 31, Shiga inhibitor active
CCC(=O)N1CCCc2cc(S(=O)(=O)N3CCN(c4ccccc4F)CC3)ccc21	FMDV antiviral inconclusive, HCV inh 13µM (no result: Lassa entry inh, Marburg entry inh)
COC(=O)c1ccc(C2C(C(=O)c3ccco3)=C(O)C(=O)N2CC2CCCO2)cc1 (stereo unspecified)	none (no result: Lassa entry inh)
O=C(Cc1cccs1)NNC(=S)NCc1ccco1	Marburg entry inh inconclusive
CN(C)c1cccc2c(S(=O)(=O)N3CCOCC3)cccc12	none
Cc1ccc(C(=O)C[n+]2cccc3cc(C)ccc32)cc1	Marburg entry inh inconclusive
CCOC(=O)c1ccc(Nc2nc(C)cc(C)n2)cc1	Lassa entry inh inconclusive
CCC(=O)Nc1ccc(-c2nc3ccccc3c(=O)o2)cc1	Lassa entry inh inconclusive, CHX counter 28.1, Shiga inhibitor 79.5
Cc1ccc(NC(=O)COC(=O)CCc2c[nH]c3ccccc23)c(C)c1	none (no result: Lassa entry inh, Marburg entry inh, CHX counter, Shiga inhibitor)
CC(C)C(=O)Nc1cccc(NC(=S)NC(=O)c2ccc(Cl)cc2)c1	Marburg entry inh inconclusive, FMDV antiviral inconclusive, CHX counter 64.8, HCV inh inconclusive, Shiga inhibitor 67.2
NC(=NCc1ccco1)NC(=O)c1ccc(Cl)cc1	CHX counter 25, Shiga inhibitor 76
COc1ccc(OC)c(-c2cc(C(=O)Nc3ccccc3C(N)=O)c3ccccc3n2)c1	FMDV antiviral inconclusive, HCV inh 10µM (no result: Lassa entry inh, Marburg entry inh, CHX counter, Shiga inhibitor)
Cc1nn(-c2ccc(Cl)cc2)c2sc(C(=O)N3CCN(C(=O)c4ccco4)CC3)cc12	none (no result: Lassa entry inh, Marburg entry inh, FMDV antiviral, HCV inh)
Cc1ccc(S(=O)(=O)N(C)C)cc1NC(=O)COC(=O)/C(=C/c1ccc(F)cc1)c1cccs1	Lassa entry inh inconclusive, Marburg entry inh inconclusive, FMDV antiviral inconclusive, HCV inh 11µM
O=c1cc(N2CCCC2)c(-c2ccccc2)n[nH]1	Marburg entry inh inconclusive
COc1cccc(-c2nc(CS(=O)(=O)CC(=O)NC3CCCc4ccccc43)c(C)o2)c1 (stereo unspecified)	HCV inh 11µM (no result: Lassa entry inh, Marburg entry inh)
O=C1CCCN1CC(O)CS(=O)(=O)Cc1ccc(Cl)cc1 (stereo unspecified)	none (no result: Lassa entry inh, Marburg entry inh, CHX counter, Shiga inhibitor)
COCCOc1cc(NC(=O)c2cccc(OC)c2)c(Cl)cc1Cl	HCV inh inconclusive
Cc1ccnc(NC(=O)C2CCCN(c3ncnc4c3nc3n4CCCCC3)C2)c1 (stereo unspecified)	none
CCOC(=O)C1CCN(c2ncnc3c2c(-c2ccccc2)cn3-c2ccccc2)CC1	Lassa entry inh inconclusive, Marburg entry inh inconclusive, HCV inh 10µM
CCOC(=O)C(NC(=O)c1ccccc1Cl)(Nc1sc2c(c1C(N)=O)CCC2)C(F)(F)F (stereo unspecified)	FMDV antiviral inconclusive (no result: Lassa entry inh)
CC(=O)Nc1ccc(NC(=O)CSCc2ccccc2Cl)cc1	none (no result: CHX counter, Shiga inhibitor)
CSc1nccc(Oc2cccc(C#N)c2)n1	none
Cc1ccc(C2=NN(C(=O)c3cccs3)C(c3ccccc3O)C2)cc1 (stereo unspecified)	Marburg entry inh inconclusive, CHX counter 22
O=C(O)c1ccc(OCc2cn3ccccc3n2)cc1	CHX counter 29.3, Shiga inhibitor 25.6 (no result: Lassa entry inh, Marburg entry inh)
CCOc1cc(N2CCOCC2)c(OCC)cc1NC(=O)Cn1nc(C)c([N+](=O)[O-])c1C	HCV inh inconclusive (no result: CHX counter, Shiga inhibitor)
Cc1onc(-c2ccccc2Cl)c1-c1nc(-c2ccccn2)no1	Lassa entry inh inconclusive, Marburg entry inh inconclusive
COc1cccc(C(=O)Nc2ccc(NC(=O)c3cc4ccccc4o3)c(OC)c2)c1	HCV inh inconclusive (no result: Lassa entry inh, Marburg entry inh)
CCOc1cc(-c2nc(-c3ccccc3OC)no2)cc(OCC)c1OCC	Lassa entry inh inconclusive, Marburg entry inh inconclusive, FMDV antiviral inconclusive, HCV inh inconclusive
Cc1cc(C)c(NS(=O)(=O)c2ccc3c(c2)CC(C)N3C(=O)C2CCC2)c(C)c1 (stereo unspecified)	FMDV antiviral inconclusive (no result: Marburg entry inh, CHX counter, HCV inh, Shiga inhibitor)
